The results in this text go back to PubChem BioAssay (EPA / NIEHS).

For assay [1], the target named is Bile acid receptor (Homo sapiens) (UniProt Q96RI1). Put plainly: OT_FXR_FXRSRC1_0480: Odyssey Thera (OT) 8-hour HEK293T Protein-Complementation Assay for Farnesoid X receptor/SRC-1 Co-activator (AID 2283383). In outline:
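PCA, HEK293T, 8 h compound exposure; FXR–SRC-1 binding reconstitutes split reporter; fluorescence intensity; positive-direction fit vs DMSO.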

The target is the same in assay [2]. Description: OT_FXR_FXRSRC1_1440: Odyssey Thera (OT) 24-hour HEK293T Protein-Complementation Assay for Farnesoid X receptor/SRC-1 Co-activator (AID 2283384). In outline:
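Measures ligand-driven FXR–SRC-1 co-activator recruitment in HEK293T via fragment complementation, fluorescence intensity at 24 h. DMSO served as negative control and baseline for gain-of-signal fitting.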

The target in assay [3] is Retinoic acid receptor RXR-alpha (Homo sapiens) (UniProt P19793). Description: OT_NURR1_NURR1RXRa_0480: Odyssey Thera (OT) 8-hour HEK293T Protein Complementation Assay for Nurr1/retinoid X receptor (RXR) (AID 2283385). In outline: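 Interaction of bait and prey reconstitutes a functional reporter, whose fluorescence was measured in HEK293T cells dosed with compound for 8 hours. Signal gain relative to DMSO defined the single endpoint.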
Chain of Retinoic acid receptor RXR-alpha (Homo sapiens) (P19793 whole entry, looked up): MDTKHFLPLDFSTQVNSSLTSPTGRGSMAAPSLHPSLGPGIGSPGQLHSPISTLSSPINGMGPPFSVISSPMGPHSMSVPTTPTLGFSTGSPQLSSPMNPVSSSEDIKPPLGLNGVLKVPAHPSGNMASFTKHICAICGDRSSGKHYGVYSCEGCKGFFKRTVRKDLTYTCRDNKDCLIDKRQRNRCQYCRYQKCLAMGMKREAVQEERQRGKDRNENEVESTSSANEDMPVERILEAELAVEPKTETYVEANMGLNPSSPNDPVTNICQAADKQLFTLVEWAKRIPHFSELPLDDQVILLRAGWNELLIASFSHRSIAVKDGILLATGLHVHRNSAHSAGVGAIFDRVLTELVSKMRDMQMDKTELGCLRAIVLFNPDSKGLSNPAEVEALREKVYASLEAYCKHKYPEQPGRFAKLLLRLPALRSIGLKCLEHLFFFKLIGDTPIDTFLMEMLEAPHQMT

Assay [4] shares this target. Description: OT_NURR1_NURR1RXRa_1440: Odyssey Thera (OT) 24-hour HEK293T Protein Complementation Assay for Nurr1/retinoid X receptor (RXR) (AID 2283386). The method, boiled down: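 Steps: fragment-tagged Nurr1 and RXRα expressed in HEK293T; compounds added; after 24 h, complemented reporter quantified by fluorescence intensity; signal increase over DMSO fitted as the single endpoint.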

In assay [5] the target is Peroxisome proliferator-activated receptor gamma (Homo sapiens) (UniProt P37231). Description: OT_PPARg_PPARgSRC1_0480: Odyssey Thera (OT) 8-hour Protein-Complementation Assay for Peroxisome Proliferator-activated Receptor Gamma / SRC-1 Co-activator (AID 2283387).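 Also: nuclear to cytoplasmic split Venus YFP fluorescence ratio reporting PPARg SRC-1 interaction.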 The method, boiled down: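 HEK293T transiently transfected with PPARg and SRC-1 fused to Venus YFP fragments, compounds 8 h at 37C. Fixed, Draq5-stained cells imaged; nuclear/cytoplasmic 488 nm fluorescence ratio over at least 350 cells per image; gain fitted versus DMSO.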
Chain of Peroxisome proliferator-activated receptor gamma (Homo sapiens) (P37231 whole entry, looked up, the tested form may be a part): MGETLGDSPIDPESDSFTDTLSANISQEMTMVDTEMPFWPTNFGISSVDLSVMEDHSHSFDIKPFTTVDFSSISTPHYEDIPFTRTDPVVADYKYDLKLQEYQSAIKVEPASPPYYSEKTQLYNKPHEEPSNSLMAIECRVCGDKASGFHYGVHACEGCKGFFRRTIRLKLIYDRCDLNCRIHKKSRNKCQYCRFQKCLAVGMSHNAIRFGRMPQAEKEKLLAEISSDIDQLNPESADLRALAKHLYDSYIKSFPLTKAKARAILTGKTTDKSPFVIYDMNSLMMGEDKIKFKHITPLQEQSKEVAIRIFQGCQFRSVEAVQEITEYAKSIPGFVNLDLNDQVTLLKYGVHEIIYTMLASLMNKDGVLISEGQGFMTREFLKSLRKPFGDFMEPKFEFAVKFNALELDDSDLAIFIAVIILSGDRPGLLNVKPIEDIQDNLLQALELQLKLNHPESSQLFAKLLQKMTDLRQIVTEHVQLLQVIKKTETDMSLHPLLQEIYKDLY

The target is the same in assay [6]. Put plainly: OT_PPARg_PPARgSRC1_1440: Odyssey Thera (OT) 24-hour Protein-Complementation Assay for Peroxisome Proliferator-activated Receptor Gamma/ SRC-1 Co-activator (AID 2283388). The method, boiled down:
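Transient HEK293T, YFP fragments 1-158/159-239 (mutant IFP1/IFP2) fused to PPARg/SRC-1; 24 h dosing; fix 4% formaldehyde, Draq5; Opera imaging 488/635 nm; N/C ratio, gain vs DMSO.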

Read-out in assay [7]: Tumor necrosis factor receptor superfamily member 6 (Homo sapiens) (UniProt P25445)
Description: LTEA_HepaRG_FAS: Life Technologies and Expression Analysis (LTEA) Assay for Fas cell surface death receptor (FAS) using HepaRG (AID 2283447; active = hit-call score of the fitted dose curve at least 0.9, where 1 is the maximum; inactive = score below 0.9). As to conditions: mRNA level, 48 h; actives raise or lower the signal. In outline:
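Differentiated human HepaRG cells, pre-cultured 48 h, were exposed in duplicate for 48 h to 8-point half-log concentrations (top 100 uM, 0.5% DMSO) in serum-free induction medium; FAS mRNA measured by qRT-PCR, normalized to ACTB/GAPDH/POLR2A, bidirectional fit versus DMSO.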

Read-out in assay [8]: Fatty acid synthase (Homo sapiens) (UniProt P49327)
Put plainly: LTEA_HepaRG_FASN: Life Technologies and Expression Analysis (LTEA) Assay for Fatty Acid Synthase (FASN) using HepaRG (AID 2283448; active = hit-call score of the fitted dose curve at least 0.9, where 1 is the maximum; inactive = score below 0.9). Particulars: mRNA level, 48 h; actives raise or lower the signal. In outline:
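Cells were plated, cultured 48 h, switched to serum-free induction medium, then dosed in duplicate (max 100 uM, half-log dilutions, 0.5% DMSO) for 48 h. RNA was then isolated and FASN quantified by qRT-PCR.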

Read-out in assay [9]: Cyclin D2 (CCND2), CCND2 (gene 894)
Description: LTEA_HepaRG_CCND2: Life Technologies and Expression Analysis (LTEA) Assay for Cyclin D2 (CCND2) using HepaRG (AID 2283449; active = hit-call score of the fitted dose curve at least 0.9, where 1 is the maximum; inactive = score below 0.9;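 also: CCND2 transcript measured by TaqMan qRT-PCR and normalised to three housekeeping genes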). As to conditions: mRNA level, 48 h; actives raise or lower the signal. The method, boiled down:
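In this HepaRG study, an eight-point concentration series (max 100 uM, 0.5% DMSO) is applied for 48 h. CCND2 mRNA change is derived by qRT-PCR normalised to ACTB, GAPDH and POLR2A.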

Read-out in assay [10]: Cyclin Dependent Kinase Inhibitor 1A (CDKN1A), CDKN1A (gene 1026)
Description: LTEA_HepaRG_CDKN1A: Life Technologies and Expression Analysis (LTEA) Assay for Cyclin Dependent Kinase Inhibitor 1A (CDKN1A) using HepaRG (AID 2283450; active = hit-call score of the fitted dose curve at least 0.9, where 1 is the maximum; inactive = score below 0.9). As to conditions: mRNA level, 48 h; actives raise or lower the signal. In outline: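 Cryopreserved HepaRG cells were plated and cultured 48 h, then switched to serum-free induction medium. Chemicals (eight half-log concentrations, top 100 uM, 0.5% DMSO) were applied for 48 h. Lysates underwent qRT-PCR for CDKN1A with housekeeping normalization.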

The nature of assay [11]: CEETOX_H295R_11DCORT: CeeTox H295R High-throughput Steroidogenesis Assay for 11-Deoxycortisol (11DCORT) (AID 2283432; active = hit-call score of the fitted dose curve at least 0.9, where 1 is the maximum; inactive = score below 0.9;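 as to AC50: human adrenal H295R cells prestimulated with 10 µM forskolin for 48 h; 11-deoxycortisol secreted into the medium measured by LC-MS/MS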). Particulars: actives raise or lower the signal. The method, boiled down:
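H295R cells prestimulated 48 h with 10 uM forskolin, then exposed 48 h to chemical in 0.1% DMSO. 11-Deoxycortisol in medium quantified by HPLC-MS/MS after MTBE extraction; bidirectional fit versus DMSO. MTT viability read in same wells.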

A short description of assay [12]: CEETOX_H295R_OHPROG: CeeTox H295R High-throughput Steroidogenesis Assay for OH-Progesterone (OHPROG) (AID 2283435; active = hit-call score of the fitted dose curve at least 0.9, where 1 is the maximum; inactive = score below 0.9;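 as to AC50: human adrenal H295R cells primed 48 h with 10 µM forskolin; 17alpha-hydroxyprogesterone secreted into medium measured by HPLC-MS/MS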). As to conditions: actives raise or lower the signal. In outline:
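Steps: seed H295R cells and adhere overnight; stimulate with 10 uM forskolin for 48 h; replace with chemical-containing medium (0.1% DMSO) for 48 h; extract medium with MTBE; quantify 17alpha-hydroxyprogesterone by reverse-phase C18 HPLC-MS/MS against a 7-point curve.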

Assay [13] in a line: CEETOX_H295R_CORTIC: CeeTox H295R High-throughput Steroidogenesis Assay for Corticosterone (CORTIC) (AID 2283437; active = hit-call score of the fitted dose curve at least 0.9, where 1 is the maximum; inactive = score below 0.9;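 also: corticosterone secreted into medium quantified by mass spectrometry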;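 as to AC50: human H295R adrenal cells prestimulated with forskolin before chemical exposure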). Particulars: actives raise or lower the signal. In outline: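 Steps: seed H295R, adhere overnight; 10 uM forskolin 48 h; replace with chemical (0.1% DMSO) 48 h; extract medium with MTBE; quantify corticosterone by HPLC-MS/MS; score bidirectionally vs DMSO.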
A short description of assay [14]: CEETOX_H295R_CORTISOL: CeeTox H295R High-throughput Steroidogenesis Assay for Cortisol (AID 2283438; active = hit-call score of the fitted dose curve at least 0.9, where 1 is the maximum; inactive = score below 0.9;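 also: cortisol secreted into medium quantified by LC-MS/MS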). As to conditions: actives raise or lower the signal. In outline: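 Cortisol synthesis by H295R cells is measured 48 h after chemical dosing, following a 48 h stimulation with 10 uM forskolin. Hormone is extracted and quantified by HPLC-MS/MS, and activity is fitted bidirectionally against the DMSO control.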

The nature of assay [15]: CEETOX_H295R_DOC: CeeTox H295R High-throughput Steroidogenesis Assay for DOC (AID 2283439; active = hit-call score of the fitted dose curve at least 0.9, where 1 is the maximum; inactive = score below 0.9). Particulars: actives raise or lower the signal. In outline: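 Steps: seed H295R, adhere overnight; 10 uM forskolin 48 h; replace with chemical medium (0.1% DMSO) 48 h; collect medium, MTBE extraction, HPLC-MS/MS for DOC. Viability then checked by MTT; cytotoxic chemicals diluted until viability ≥70%.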

Assay [16] in a line: CEETOX_H295R_ESTRADIOL: CeeTox H295R High-throughput Steroidogenesis Assay for Estradiol (AID 2283440; active = hit-call score of the fitted dose curve at least 0.9, where 1 is the maximum; inactive = score below 0.9;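 also: estradiol secreted into medium quantified by LC-MS/MS after dansyl derivatisation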). Particulars: actives raise or lower the signal. In outline: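 Following OECD 456 with minor changes, H295R cells received 10 uM forskolin for 48 h and then test chemical for 48 h. Hormone output was read by HPLC-MS/MS, with cytotoxic concentrations diluted until MTT viability reached ≥70%.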

A short description of assay [17]: CEETOX_H295R_PROG: CeeTox H295R High-throughput Steroidogenesis Assay for Progesterone (PROG) (AID 2283442; active = hit-call score of the fitted dose curve at least 0.9, where 1 is the maximum; inactive = score below 0.9). Particulars: actives raise or lower the signal. In outline: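 Adrenal H295R line, forskolin-stimulated (10 uM, 48 h) before dosing. 48 h exposure, 0.1% DMSO vehicle. Secreted progesterone by reverse-phase HPLC with ESI+ MS/MS quantification; DMSO-normalised bidirectional curve fit.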

Assay [18] in a line: CEETOX_H295R_OHPREG: CeeTox H295R High-throughput Steroidogenesis Assay for OH-Pregnenolone (OHPREG) (AID 2283434; active = hit-call score of the fitted dose curve at least 0.9, where 1 is the maximum; inactive = score below 0.9). As to conditions: actives raise or lower the signal. In outline: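 Readout: HPLC-MS/MS of 17alpha-hydroxypregnenolone in medium after 48 h chemical exposure of H295R cells pretreated with forskolin. Values fitted bidirectionally relative to DMSO; chemicals reducing viability to 20–70% were retested after 10-fold dilution.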

Several values for one entry are separate records, joined by “and”; a condition that tells them apart may be missing. Equal values may be shown once. Inconclusive results are not listed. Where a structure was tested more than once in an assay, its records may differ in their call. Activity calls are given as the source filed them. The calls were made as follows, unless noted: active = hit-call score of the fitted dose curve at least 0.9, where 1 is the maximum; inconclusive = response in the unintended direction; inactive = score below 0.9.

Chain of Bile acid receptor (Homo sapiens) (Q96RI1 whole entry, looked up): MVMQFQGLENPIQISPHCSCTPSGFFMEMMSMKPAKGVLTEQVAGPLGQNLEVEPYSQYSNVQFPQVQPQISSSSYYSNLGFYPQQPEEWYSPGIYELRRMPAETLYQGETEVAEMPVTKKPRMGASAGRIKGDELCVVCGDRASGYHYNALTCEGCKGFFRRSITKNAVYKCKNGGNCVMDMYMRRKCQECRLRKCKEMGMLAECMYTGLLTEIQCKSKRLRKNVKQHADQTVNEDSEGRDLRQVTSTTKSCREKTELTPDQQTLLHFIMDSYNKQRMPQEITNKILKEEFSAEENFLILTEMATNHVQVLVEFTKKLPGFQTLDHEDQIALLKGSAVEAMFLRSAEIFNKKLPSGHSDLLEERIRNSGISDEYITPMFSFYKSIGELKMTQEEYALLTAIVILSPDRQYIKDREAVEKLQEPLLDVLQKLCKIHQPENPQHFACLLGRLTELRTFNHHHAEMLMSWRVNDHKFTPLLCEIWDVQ
Chain of Fatty acid synthase (Homo sapiens) (P49327 whole entry, looked up): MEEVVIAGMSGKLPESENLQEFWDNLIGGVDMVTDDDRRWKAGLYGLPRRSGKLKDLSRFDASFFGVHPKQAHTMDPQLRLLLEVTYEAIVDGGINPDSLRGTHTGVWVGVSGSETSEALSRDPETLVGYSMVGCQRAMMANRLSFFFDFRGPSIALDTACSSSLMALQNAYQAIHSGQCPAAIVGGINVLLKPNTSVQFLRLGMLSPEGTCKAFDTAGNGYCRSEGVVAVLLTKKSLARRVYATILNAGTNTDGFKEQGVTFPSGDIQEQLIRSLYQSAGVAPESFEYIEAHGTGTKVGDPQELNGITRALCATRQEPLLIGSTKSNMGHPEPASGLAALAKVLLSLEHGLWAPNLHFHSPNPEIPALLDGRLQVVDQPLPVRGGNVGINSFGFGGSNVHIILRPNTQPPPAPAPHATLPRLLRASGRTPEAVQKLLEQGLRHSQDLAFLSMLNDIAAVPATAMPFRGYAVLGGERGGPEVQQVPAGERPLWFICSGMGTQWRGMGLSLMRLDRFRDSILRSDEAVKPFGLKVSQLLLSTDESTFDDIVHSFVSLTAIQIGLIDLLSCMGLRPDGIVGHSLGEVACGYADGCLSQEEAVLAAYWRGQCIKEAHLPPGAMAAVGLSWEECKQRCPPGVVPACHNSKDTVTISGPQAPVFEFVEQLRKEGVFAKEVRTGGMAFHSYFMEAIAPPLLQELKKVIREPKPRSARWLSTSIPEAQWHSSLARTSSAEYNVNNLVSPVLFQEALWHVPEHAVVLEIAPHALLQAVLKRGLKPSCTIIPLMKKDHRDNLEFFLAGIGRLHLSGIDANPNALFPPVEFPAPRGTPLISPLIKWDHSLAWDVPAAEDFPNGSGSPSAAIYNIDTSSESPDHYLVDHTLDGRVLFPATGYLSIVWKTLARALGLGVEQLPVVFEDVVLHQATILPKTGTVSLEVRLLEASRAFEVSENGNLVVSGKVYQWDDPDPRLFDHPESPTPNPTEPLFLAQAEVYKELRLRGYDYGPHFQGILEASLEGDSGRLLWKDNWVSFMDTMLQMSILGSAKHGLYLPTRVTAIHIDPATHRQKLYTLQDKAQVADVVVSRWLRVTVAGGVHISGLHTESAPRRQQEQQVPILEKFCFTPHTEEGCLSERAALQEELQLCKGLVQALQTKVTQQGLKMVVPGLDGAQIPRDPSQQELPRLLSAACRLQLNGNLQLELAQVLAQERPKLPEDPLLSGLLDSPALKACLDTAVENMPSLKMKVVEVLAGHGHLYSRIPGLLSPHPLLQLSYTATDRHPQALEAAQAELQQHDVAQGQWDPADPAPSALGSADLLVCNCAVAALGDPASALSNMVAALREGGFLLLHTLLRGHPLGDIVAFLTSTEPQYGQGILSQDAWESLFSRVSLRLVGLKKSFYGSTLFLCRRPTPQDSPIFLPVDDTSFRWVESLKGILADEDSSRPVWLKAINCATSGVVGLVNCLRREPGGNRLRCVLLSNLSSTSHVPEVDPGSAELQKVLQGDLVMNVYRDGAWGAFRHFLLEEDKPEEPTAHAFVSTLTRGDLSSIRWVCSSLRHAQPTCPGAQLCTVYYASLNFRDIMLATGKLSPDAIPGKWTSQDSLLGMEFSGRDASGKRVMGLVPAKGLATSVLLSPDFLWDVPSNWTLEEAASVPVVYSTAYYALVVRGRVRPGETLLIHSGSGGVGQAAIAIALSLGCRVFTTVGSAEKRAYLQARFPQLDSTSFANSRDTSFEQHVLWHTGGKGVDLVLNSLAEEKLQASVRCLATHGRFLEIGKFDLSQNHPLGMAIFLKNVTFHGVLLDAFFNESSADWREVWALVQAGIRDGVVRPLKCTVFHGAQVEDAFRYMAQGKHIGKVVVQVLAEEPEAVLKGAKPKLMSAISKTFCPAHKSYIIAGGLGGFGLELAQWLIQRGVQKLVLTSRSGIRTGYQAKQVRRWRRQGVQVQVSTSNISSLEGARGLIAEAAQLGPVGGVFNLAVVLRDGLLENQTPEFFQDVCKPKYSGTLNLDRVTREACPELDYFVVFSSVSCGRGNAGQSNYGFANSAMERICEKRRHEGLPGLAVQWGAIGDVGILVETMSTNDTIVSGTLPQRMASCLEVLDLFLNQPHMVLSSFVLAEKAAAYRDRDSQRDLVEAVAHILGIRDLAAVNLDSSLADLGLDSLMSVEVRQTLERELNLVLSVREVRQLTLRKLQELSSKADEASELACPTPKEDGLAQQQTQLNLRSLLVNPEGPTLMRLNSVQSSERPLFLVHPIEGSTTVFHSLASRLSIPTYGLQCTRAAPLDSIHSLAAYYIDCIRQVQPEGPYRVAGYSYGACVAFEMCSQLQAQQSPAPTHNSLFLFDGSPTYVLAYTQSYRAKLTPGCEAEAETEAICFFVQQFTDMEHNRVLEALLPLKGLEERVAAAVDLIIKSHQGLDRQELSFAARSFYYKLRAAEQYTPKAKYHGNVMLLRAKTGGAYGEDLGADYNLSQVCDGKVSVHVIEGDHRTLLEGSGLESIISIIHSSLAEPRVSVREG

As a reminder, the AC50 is the midpoint of the concentration-response curve, whichever way the signal moves. As for `NC(=O)N1C(=O)C(C(=O)c2cc(Cl)cs2)c2cc(F)c(Cl)cc21` (configuration not stated), the call in assay [1], in assay [3], in [4], in [5], in assay [6] and in assay [7] was inactive. Also, the call in [8] and in assay [10] was inactive. Further, the AC50 in assay [2] was 81.9 µM (active); in [3] it was 13.2 µM (active); in assay [4] it was 32.9 µM (active); in assay [9], 28.7 µM (active).

As for `CCN(CC)CCNc1ccc(CNC=O)c2sc3ccc(OC)cc3c(=O)c12`, the AC50 is 11.6 µM (active) in [1]; 11.9 µM (active) in [2]; 11.4 µM (active) and 11.9 µM (active) in [3]; 11.7 µM (active) and 11.8 µM (active) in assay [4]. Also, the outcome in assay [5], in [6], in assay [7], in assay [9] and in assay [10] was inactive.

In the case of `CC[C@H](c1ccc(O)cc1)[C@@H](CC)c1ccc(O)cc1`, the AC50 is 50 µM (active) and 65.7 µM (active) in [1]; 24.5 µM (active) and 31.9 µM (active) in assay [2]; 89.3 µM (active) in [7]; 62.4 µM (active) in [9]; 89.8 µM (active) in assay [10]. Besides, the compound was classed as inactive in [1], in [2], in assay [3], in [4], in assay [5] and in assay [6].

As for `OC1CCC(C2CCCCC2)CC1` (configuration not stated), the AC50 in [1] was 55.7 µM (active) and 35.6 µM (active) and 50 µM (active); in [13], 23.2 µM (active). The result in [1], in assay [2], in assay [3], in assay [4], in [5] and in [6] was inactive. For the same compound, the compound was classed as inactive in assay [11], in assay [12], in assay [14], in [15], in [16] and in assay [17]. The compound was called inactive in [7], in assay [9] and in [10].

Regarding `c1ccc2c(c1)ccc1ccccc12`, the compound was classed as inactive in assay [1], in assay [2], in assay [3], in assay [4], in assay [5] and in assay [6]. Also, the result in [13], in assay [17], in [7], in [9] and in [10] was inactive. Moreover, the AC50 in [11] was 55.9 µM (active); in [18] it was 27.2 µM (active); in assay [12], 55.1 µM (active).

For the compound `CN(C)C=O`, the call in [1], in assay [2], in assay [3], in assay [4], in assay [5] and in assay [6] was inactive. Besides, the outcome in [7], in [9] and in [10] was inactive.

For the compound `C=C(C)C(=O)OCCC(F)(F)C(F)(F)C(F)(F)C(F)(F)C(F)(F)C(F)(F)F`, the compound was called inactive in assay [1], in assay [2], in assay [3], in assay [4], in assay [5] and in assay [6]. The compound was classed as inactive in [7], in [8], in assay [9] and in assay [10].
